# Experimental data: PubChem BioAssay
# For some assays here: Entries with a potency or affinity are not part of this list. Active and inactive are the calls of the source.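 The calls were made as follows, unless noted: active = calcium signal cut by more than 3 SD below the full-agonist control yet still positive, in both repeats and the earlier primary screen; inactive = the rest.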
# Assays:
# [1] = system: TRPC4 beta (transient receptor potential cation channel C4), mouse; test: TRPC4 cation channel opening, retest – cell-based, Fluo4 calcium, HEK293 TRPC4beta/mu-opioid, duplicates, 10 µM, confirmation (AID 2426;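 active = fluorescence ratio normalized to control raised more than 50% in primary screen plus both repeat runs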); settings: Fluo4 calcium fluorescence, at 10 µM; stronger effect = higher value
# [2] = system: transient receptor potential cation channel C4 beta (TRPC4), mouse; test: TRPC4 cation channel opening, second retest – cell-based, second round, Fluo4, HEK293 TRPC4beta/mu-opioid, 1 µM, confirmation (AID 2461;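 active = primary screen active and over 50% activation in each of two duplicate runs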); settings: Fluo4 calcium fluorescence, at 1 µM; stronger effect = higher value
# [3] = system: TRPC4 (transient receptor potential cation channel C4 beta), mouse; test: potentiation of DAMGO EC20 TRPC4 response – cell-based, second round, Fluo-4, HEK293 TRPC4beta/mu-opioid, 1 µM, confirmation (AID 2554;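 active = primary screen hit whose fluorescence ratio, in both repeats, exceeds the weak agonist control mean by 3 SD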); settings: DAMGO EC20, Fluo-4 calcium flux, at 1 µM; stronger effect = higher value
# [4] = system: TRPC4 beta (transient receptor potential cation channel C4), mouse; test: potentiation of DAMGO EC20 TRPC4 response – cell-based, Fluo-4, HEK293 TRPC4beta/mu-opioid, confirmation (AID 2555;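 active = primary screen hit whose calcium fluorescence ratio, in both repeats, exceeds the weak agonist control mean by 3 SD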); settings: DAMGO EC20, Fluo-4 calcium flux, at 10 µM; stronger effect = higher value
# [5] = molecular target: Short transient receptor potential channel 4 (Mus musculus) (UniProt Q9QUQ5); test: blockers of DAMGO-evoked TRPC4 calcium flux – cell-based, Fluo4, HEK293 TRPC4beta/mu-opioid, confirmation (AID 2636); settings: at 10 µM; stronger effect = higher value
# Chain of Short transient receptor potential channel 4 (Mus musculus) (Q9QUQ5 whole entry, looked up): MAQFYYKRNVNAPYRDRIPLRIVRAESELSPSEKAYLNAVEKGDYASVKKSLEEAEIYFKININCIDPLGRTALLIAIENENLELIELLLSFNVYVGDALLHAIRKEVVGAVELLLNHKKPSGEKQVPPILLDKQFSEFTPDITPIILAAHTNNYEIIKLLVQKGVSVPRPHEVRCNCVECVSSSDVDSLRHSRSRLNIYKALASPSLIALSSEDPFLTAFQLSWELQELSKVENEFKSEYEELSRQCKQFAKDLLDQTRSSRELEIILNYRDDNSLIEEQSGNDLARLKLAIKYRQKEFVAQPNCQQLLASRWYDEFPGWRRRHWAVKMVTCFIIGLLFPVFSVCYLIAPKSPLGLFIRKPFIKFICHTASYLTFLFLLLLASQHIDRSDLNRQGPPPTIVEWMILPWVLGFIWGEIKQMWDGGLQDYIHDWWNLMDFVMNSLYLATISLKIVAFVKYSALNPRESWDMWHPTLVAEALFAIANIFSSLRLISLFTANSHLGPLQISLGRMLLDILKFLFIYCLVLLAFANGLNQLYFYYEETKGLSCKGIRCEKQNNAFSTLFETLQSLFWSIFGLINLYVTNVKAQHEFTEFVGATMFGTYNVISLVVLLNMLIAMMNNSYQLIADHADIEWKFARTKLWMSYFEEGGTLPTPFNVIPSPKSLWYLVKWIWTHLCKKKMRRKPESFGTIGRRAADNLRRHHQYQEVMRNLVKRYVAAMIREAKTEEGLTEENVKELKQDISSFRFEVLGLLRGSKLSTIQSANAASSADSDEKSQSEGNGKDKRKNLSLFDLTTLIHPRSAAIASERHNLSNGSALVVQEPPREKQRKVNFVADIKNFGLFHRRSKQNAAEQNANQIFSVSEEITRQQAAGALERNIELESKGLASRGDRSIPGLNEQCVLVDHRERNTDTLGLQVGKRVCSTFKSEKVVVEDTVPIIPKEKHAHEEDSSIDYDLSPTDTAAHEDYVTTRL
# [6] = molecular target: Short transient receptor potential channel 4 (Mus musculus) (UniProt Q9QUQ5); test: blockers of DAMGO-evoked TRPC4 calcium flux – cell-based, second round, Fluo4, HEK293 TRPC4beta/mu-opioid, 1 µM, confirmation (AID 2637;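 active = calcium signal ratio cut to more than 3 SD under the fully stimulated control mean yet still positive, in both repeats and the primary screen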;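 as to inhibition: percent of integrated ratio relative to wells lacking test compound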); settings: at 1 µM; stronger effect = higher value
# [7] = molecular target: Short transient receptor potential channel 4 (Mus musculus) (UniProt Q9QUQ5); test: calcium entry via TRPC4 opening agents – cell-based, HEK293 TRPC4/mu-opioid, Fluo-4 calcium, dose response (AID 434937;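 active = primary screen activator hit with a dose response curve and TRPC4 channel activation at any tested dose; inactive = no activation, no dose response, or not a primary hit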)
# [8] = molecular target: Short transient receptor potential channel 4 (Mus musculus) (UniProt Q9QUQ5); test: potentiation of DAMGO-evoked TRPC4 calcium signal – cell-based, HEK293 TRPC4/mu-opioid, Fluo-4 calcium, EC20 DAMGO, dose response (AID 434941;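 active = earlier screen potentiator hit that boosts the TRPC4 ion channel at some dose, with a dose response; inactive = no potentiation, no dose response, or not a prior hit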;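 also: calcium entry triggered by an EC20 dose of DAMGO at the co-expressed mu-opioid receptor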)
# [9] = molecular target: Short transient receptor potential channel 6 (Mus musculus) (UniProt Q61143); test: TRPC6 blockade by TRPC4 inhibitor hits – cell-based, HEK293, membrane potential dye, duplicate, selectivity assay for TRPC4 inhibitor project, confirmation (AID 434948;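 active = active in primary screen and both duplicates, each dropping signal beyond three positive-control SD with fluorescence still positive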); settings: HEK293 TRPC6, membrane potential dye fluorescence, at 10 µM, stimulated with maximal-effect acetylcholine; stronger effect = higher value
# Chain of Short transient receptor potential channel 6 (Mus musculus) (Q61143 whole entry, looked up): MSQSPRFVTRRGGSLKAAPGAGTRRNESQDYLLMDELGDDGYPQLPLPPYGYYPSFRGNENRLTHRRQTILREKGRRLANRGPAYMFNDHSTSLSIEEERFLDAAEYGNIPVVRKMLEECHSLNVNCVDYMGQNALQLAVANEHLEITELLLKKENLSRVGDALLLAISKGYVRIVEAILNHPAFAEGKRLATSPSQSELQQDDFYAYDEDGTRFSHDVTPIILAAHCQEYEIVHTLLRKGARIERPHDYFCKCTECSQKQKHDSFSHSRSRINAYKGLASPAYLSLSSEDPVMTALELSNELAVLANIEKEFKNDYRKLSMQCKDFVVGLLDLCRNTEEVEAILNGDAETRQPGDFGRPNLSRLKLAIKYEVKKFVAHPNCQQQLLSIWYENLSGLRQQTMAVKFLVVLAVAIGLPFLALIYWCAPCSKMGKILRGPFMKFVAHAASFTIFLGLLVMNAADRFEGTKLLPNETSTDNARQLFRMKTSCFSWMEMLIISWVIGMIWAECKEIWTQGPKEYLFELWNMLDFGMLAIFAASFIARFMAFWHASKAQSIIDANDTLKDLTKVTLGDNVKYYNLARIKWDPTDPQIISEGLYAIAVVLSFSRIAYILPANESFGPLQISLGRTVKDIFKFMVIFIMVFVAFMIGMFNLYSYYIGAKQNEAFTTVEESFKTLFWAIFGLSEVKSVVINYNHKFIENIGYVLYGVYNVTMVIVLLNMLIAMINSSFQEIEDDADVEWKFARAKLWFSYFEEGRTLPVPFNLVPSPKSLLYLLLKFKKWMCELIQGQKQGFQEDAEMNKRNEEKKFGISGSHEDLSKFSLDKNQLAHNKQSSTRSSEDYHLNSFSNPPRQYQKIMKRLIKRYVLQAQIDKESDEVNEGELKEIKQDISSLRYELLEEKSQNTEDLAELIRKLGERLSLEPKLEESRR
# [10] = molecular target: Short transient receptor potential channel 6 (Mus musculus) (UniProt Q61143); test: TRPC6 opening by TRPC4 activator hits – cell-based, HEK293, membrane potential dye, duplicate, selectivity assay for TRPC4 activator project, confirmation (AID 434950;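 active = membrane potential signal rise above negative control mean plus 3 SD in both duplicates, also active in the earlier TRPC4 screen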); settings: HEK293 TRPC6, membrane potential fluorescence, at 10 µM; activation: stronger effect = higher value; outcome: activation
# [11] = molecular target: Short transient receptor potential channel 6 (Mus musculus) (UniProt Q61143); test: positive modulators of mouse TRPC6 channel – HEK293 cells, membrane potential dye, duplicate, selectivity assay for TRPC4 potentiator project, confirmation (AID 434952;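 active = compound raising the membrane signal above positive-control mean plus 3 SD in both repeats, and a primary screen hit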); settings: HEK293 TRPC6, membrane potential dye fluorescence, at 10 µM, maximal acetylcholine added after compound; stronger effect = higher value
# [12] = molecular target: Short transient receptor potential channel 4 (Mus musculus) (UniProt Q9QUQ5); test: calcium flux activators in TRPC4/5HT1a cells, counter-screen for TRPC4 activator project, cell-based, second counter screen, HEK293 TRPC4/5HT1a, Fluo-4 (AID 434977;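 active = calcium signal rise above buffer-control mean plus 5 SD in both duplicates, and also a hit in the primary screen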); settings: Fluo-4 calcium flux, at 10 µM; stronger effect = higher value
# [13] = serotonin-gated TRPC4 signal block – cell-based, second counter screen, HEK293 TRPC4/5HT1a, Fluo-4, counter-screen for TRPC4 inhibitor project, confirmation (AID 434978;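 active = primary screen active whose calcium signal fell more than 3 SD beyond the full-serotonin control mean in both duplicate plates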;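 as to outcome: serotonin given first at submaximal then at maximal dose after compound preincubation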); settings: Fluo-4 calcium flux, at 10 µM, serotonin added to trigger calcium flux; stronger effect = higher value
# [14] = system: TRPC4 (mouse), co-expressed with 5HT1a in HEK293; test: enhancement of serotonin-evoked TRPC4 response – cell-based, second counter screen, HEK293 TRPC4/5HT1a, Fluo-4, counter-screen for TRPC4 potentiator project, confirmation (AID 434979;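 active = signal rise over 3 SD above mean of control wells given weak agonist, in both repeats and first screen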); settings: Fluo-4 calcium flux, at 10 µM, serotonin added at its EC20 dose; stronger effect = higher value
# [15] = nonspecific calcium rise without TRPC4 – cell-based, HEK293 mu-opioid receptor line, counter-screen for TRPC4 activator project, confirmation (AID 449723;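 active = hit in primary screen, with calcium signal over 5 SD above buffer well mean in both duplicates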;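 also: counter screen cells carry the mu-opioid receptor alone and lack TRPC4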); settings: HEK293 mu-opioid cells, Fluo-4 calcium fluorescence, at 10 µM; stronger effect = higher value
# [16] = nonspecific potentiation of DAMGO calcium response – cell-based, HEK293 mu-opioid receptor line, counter-screen for TRPC4 allosteric potentiator project, confirmation (AID 449724;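 active = calcium signal rise more than 3 SD above the low-dose agonist control mean, in both duplicate plates and the primary screen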); settings: HEK293 mu-opioid receptor cells, Fluo-4 calcium flux, at 10 µM, compound added before EC20 DAMGO stimulus; stronger effect = higher value
Compound,outcome [1],outcome [2],outcome [3],outcome [4],inhibition [5],inhibition [6],outcome [7],outcome [8],outcome [9],outcome [10],outcome [11],outcome [12],inhibition [13],outcome [14],outcome [15],outcome [16],outcome [6],outcome [13],inhibition [9],outcome [5]
Cc1cc(NCc2ccccc2)nc(N2CCOCC2)n1,inactive,inactive,inactive,inactive,95% (active),40% (active),inactive,inactive,inactive,inactive,inactive,inactive,26.5% (active),inactive,inactive,inactive,–,–,–,–
CC(C)NC(=S)N1CCN(C/C=C/c2ccccc2)CC1,inactive,inactive,inactive,inactive,71% (active),–,inactive,inactive,inactive,inactive,inactive,inactive,–,inactive,inactive,inactive,inactive,inactive,–,–
CN(C(=O)CSc1nc(-c2ccc(C(C)(C)C)cc2)c(C#N)c(=O)[nH]1)C1CCCCC1,inactive,inactive,inactive,inactive,97% (active),–,inactive,inactive,inactive,inactive,inactive,inactive,4.92% (active),inactive,inactive,inactive,inactive,–,–,–
Cn1cc(CN2CCCCC2CO)c(-c2ccc(Oc3ccccc3)cc2)n1 (centres undefined),inactive,inactive,inactive,inactive,86% (active),41% (active),inactive,inactive,inactive,inactive,inactive,inactive,39.6% (active),inactive,inactive,inactive,–,–,–,–
CC(=O)N1CCN(c2ccccc2NC(=O)c2cccs2)CC1,inactive,inactive,inactive,inactive,76% (active),43% (active),inactive,inactive,inactive,inactive,inactive,inactive,–,inactive,inactive,inactive,–,inactive,–,–
Cc1c(CCOC(=O)c2cccc([N+](=O)[O-])c2)sc[n+]1CC(=O)c1ccccc1,inactive,inactive,inactive,inactive,88% (active),–,inactive,inactive,inactive,inactive,inactive,inactive,28.9% (active),inactive,inactive,inactive,inactive,–,–,–
Cc1nc(Cl)nc(N(C)c2ccccc2)c1[N+](=O)[O-],inactive,inactive,inactive,inactive,97% (active),49% (active),inactive,inactive,inactive,inactive,inactive,inactive,43.6% (active),inactive,inactive,inactive,–,–,–,–
Cc1cccc(N2CCN(Cc3ccoc3)CC2)c1C,inactive,inactive,inactive,inactive,72% (active),–,inactive,inactive,inactive,inactive,inactive,inactive,25.2% (active),inactive,inactive,inactive,inactive,–,–,–
CC(NC(=O)c1ccco1)C(c1cccs1)N1CCN(c2ccccc2)CC1 (centres undefined),inactive,inactive,inactive,inactive,98% (active),51% (active),inactive,inactive,inactive,inactive,inactive,inactive,–,inactive,inactive,inactive,–,inactive,–,–
COC(=O)c1ccc(CSc2nc3ccccc3c(=O)n2CC(C)C)o1,inactive,inactive,inactive,inactive,82% (active),41% (active),inactive,inactive,inactive,inactive,inactive,inactive,39.8% (active),inactive,inactive,inactive,–,–,–,–
NC(=O)N/N=C1\c2ccccc2-c2c(C(N)=O)cccc21,inactive,inactive,inactive,inactive,80% (active),65% (active),inactive,inactive,inactive,inactive,inactive,inactive,38.9% (active),inactive,inactive,inactive,–,–,–,–
CC(C)Cc1nc(N2CCOCC2)c(C#N)c2c1CCC2,inactive,inactive,inactive,inactive,76% (active),50% (active),inactive,inactive,inactive,inactive,inactive,inactive,35.1% (active),inactive,inactive,inactive,–,–,–,–
CC(NCCC(Cc1ccccc1)c1ccco1)c1ccccc1 (centres undefined),inactive,inactive,inactive,inactive,97% (active),–,inactive,inactive,–,inactive,inactive,inactive,28.4% (active),inactive,inactive,inactive,inactive,–,39% (active),–
CCOC(=O)C1(CCOC)CCN(C(C)CCc2ccc(OC)cc2)CC1 (centres undefined),inactive,inactive,inactive,inactive,75% (active),–,inactive,inactive,inactive,inactive,inactive,inactive,–,inactive,inactive,inactive,inactive,inactive,–,–
COc1cc(CNCCc2ccc(F)cc2)ccc1OCc1ccc(Cl)nc1,inactive,inactive,inactive,inactive,84% (active),–,inactive,inactive,–,inactive,inactive,inactive,–,inactive,inactive,inactive,inactive,inactive,40.5% (active),–
N=c1c2c(n(Cc3ccccc3)c3c1CCC3)CCC2,inactive,inactive,inactive,inactive,65% (active),–,inactive,inactive,–,inactive,inactive,inactive,37.3% (active),inactive,inactive,inactive,inactive,–,53.5% (active),–
CC1CCN(C(C)C(=O)Nc2ccccc2-c2ccccc2)CC1 (centres undefined),inactive,inactive,inactive,inactive,82% (active),36% (active),inactive,inactive,inactive,inactive,inactive,inactive,33.1% (active),inactive,inactive,inactive,–,–,–,–
COc1ccc(C2CC(c3ccccc3)Nc3nc(NC(=O)c4cccs4)nn32)cc1 (centres undefined),inactive,inactive,inactive,inactive,95% (active),–,inactive,inactive,inactive,inactive,inactive,inactive,–,inactive,inactive,inactive,inactive,inactive,–,–
Cc1ccc(CNC(C)c2ccccc2)cc1 (centres undefined),inactive,inactive,inactive,inactive,92% (active),–,inactive,inactive,inactive,inactive,inactive,inactive,30.6% (active),inactive,inactive,inactive,inactive,–,–,–
CC12CCC(C/C1=N/OC(=O)c1cccc([N+](=O)[O-])c1)C2(C)C (centres undefined),inactive,inactive,inactive,inactive,82% (active),40% (active),inactive,inactive,inactive,inactive,inactive,inactive,28.3% (active),inactive,inactive,inactive,–,–,–,–
CCOC(=O)C1(CC2CC2)CCN(Cc2cc(Cl)c(O)c(OC)c2)CC1,inactive,inactive,inactive,inactive,71% (active),–,inactive,inactive,inactive,inactive,inactive,inactive,–,inactive,inactive,inactive,inactive,inactive,–,–
COc1ccc2nc(C)cc(NCc3ccc(F)cc3)c2c1,inactive,inactive,inactive,inactive,84% (active),–,inactive,inactive,–,inactive,inactive,inactive,–,inactive,inactive,inactive,inactive,inactive,56% (active),–
CNc1nc(SCc2ccccc2Cl)nc2c1CCCC2,inactive,inactive,inactive,inactive,90% (active),–,inactive,inactive,inactive,inactive,inactive,inactive,13.9% (active),inactive,inactive,inactive,inactive,–,–,–
CC(C)c1nc(CNC(=O)CC2C(=O)NCCN2Cc2ccc(F)cc2Cl)cs1 (centres undefined),inactive,inactive,inactive,inactive,92% (active),–,inactive,inactive,inactive,inactive,inactive,inactive,–,inactive,inactive,inactive,inactive,inactive,–,–
Brc1ccc(N/N=C(/N=Nc2nn[nH]n2)c2ccccc2)cc1,inactive,inactive,inactive,inactive,–,–,inactive,inactive,–,inactive,inactive,inactive,30.4% (active),inactive,inactive,inactive,inactive,–,25.5% (active),inactive
CCOc1cc(CNCCCN2CCOCC2)cc(Br)c1OCc1ccccc1Cl,inactive,inactive,inactive,inactive,77% (active),–,inactive,inactive,inactive,inactive,inactive,inactive,–,inactive,inactive,inactive,inactive,inactive,–,–
CCc1ccc(/C=C2/SC(=S)N(CCCC(=O)Nc3ccccc3C(=O)O)C2=O)cc1,inactive,inactive,inactive,inactive,93% (active),–,inactive,inactive,inactive,inactive,inactive,inactive,21.2% (active),inactive,inactive,inactive,inactive,–,–,–
OCC1(Cc2ccc(Cl)cc2)CCN(Cc2ccccc2F)CC1,inactive,inactive,inactive,inactive,89% (active),38% (active),inactive,inactive,inactive,inactive,inactive,inactive,27.9% (active),inactive,inactive,inactive,–,–,–,–
O=C(COc1ccc(F)cc1)c1c(O)cc(O)cc1O,inactive,inactive,inactive,inactive,84% (active),–,inactive,inactive,inactive,inactive,inactive,inactive,36.3% (active),inactive,inactive,inactive,inactive,–,–,–
